# High-throughput results from PubChem.
# HPGD inh = blocks human HPGD enzyme activity | P15428 | purified HPGD, NADH fluorescence kinetic, PGE2 substrate | Potency, µM, for the others: top-dose activity change, negative = inhibition, usual class: inhibitors | hit rate 4.3% among 150,000 | AID 894; further: potency means the concentration at half of the fitted maximal effect
#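 NADH formation kinetics: reaction with 30 uM PGE2 and 1 mM NAD+ (final), 20 nM enzyme, Tris-HCl pH 8 with Tween 20, after 15 min compound preincubation at room temperature. Fluorescence change, last versus first of five reads.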
# ALDH1A1 block = ALDH1A1 (human) enzyme inhibition; Potency, µM (top dose mostly 75.3 µM), inactives show at the highest dose activity, negative = inhibition, usual class: inhibitors; P00352; hit rate 7.3% among 220,000; AID 1030; Purified ALDH1A1, NADH fluorescence, propionaldehyde substrate;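 further: potency means the concentration at half of the fitted maximal effect; plate controls were no enzyme wells and a reference inhibitor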
# Target sequence (P00352 whole entry, looked up): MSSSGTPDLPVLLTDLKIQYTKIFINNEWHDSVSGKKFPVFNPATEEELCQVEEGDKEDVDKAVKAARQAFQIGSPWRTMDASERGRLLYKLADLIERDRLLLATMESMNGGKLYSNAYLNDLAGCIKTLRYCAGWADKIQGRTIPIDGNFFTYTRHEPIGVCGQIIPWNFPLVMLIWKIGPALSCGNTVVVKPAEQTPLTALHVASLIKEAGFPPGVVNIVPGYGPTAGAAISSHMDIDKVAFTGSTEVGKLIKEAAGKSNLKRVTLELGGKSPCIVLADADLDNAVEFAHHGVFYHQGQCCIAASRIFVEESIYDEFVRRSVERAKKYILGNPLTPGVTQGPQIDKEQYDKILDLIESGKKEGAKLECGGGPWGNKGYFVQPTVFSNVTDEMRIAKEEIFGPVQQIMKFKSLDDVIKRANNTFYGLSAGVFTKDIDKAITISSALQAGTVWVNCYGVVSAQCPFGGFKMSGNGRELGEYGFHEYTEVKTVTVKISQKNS
# PNC assembly inh = inhibitors of perinucleolar compartment assembly; PC3M PTB-GFP, PNC prevalence imaging, 16 h; active compounds read low; activity change (PNC), negative = inhibition, % at 10 µM; hit rate 3.1% among 140,000;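 active means readout at or below -70, meaning at least 70% loss of cells showing the perinucleolar compartment, a nuclear body marking cancer cells; inconclusive means readout between -30 and a set limit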;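 further: plate controls were DMSO wells for no effect and camptothecin positive control wells for full effect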
#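 Compounds are pinned in duplicate onto adhered PC3M cells stably expressing GFP-tagged PTB and incubated 16 h at 37 C. Cells are then fixed, nuclei stained with Hoechst, and PNC-positive cells counted.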
# Numbers without * were called inactive; u = inconclusive; x = no result given; [ ] = dose if it differs, or a comment. The list is not random: actives were taken first. Their share in the collection is about 11%. Unless noted, the call rests on the fitted dose curve; in most records, active means well fitted inhibition curve with a large enough effect (not every such curve was filed as active); inconclusive means small, poorly fitted or top-dose-only effect, or another doubt; inactive means no such curve, though single readings can be large or run the other way. Unless noted, on the % scale 0 is the no-effect control and ±100 the full control effect.
SMILES,HPGD inh,ALDH1A1 block,PNC assembly inh
CC(=O)OC1CC2C(C)(C)C(=O)CC[C@]2(C)C2CC[C@]3(C)C(=CC(=O)OC3c3ccoc3)[C@]12C (stereo partly specified),1%,5%,x
CCc1ccc(-n2nnnc2SCC(=O)NNC(=O)c2ccco2)cc1,-9%,-14%,125
Cc1c(CC(C)(C)C(=O)O)n(Cc2ccc(Cl)cc2)c2ccc(F)cc12,u,-3%,x
O=C(Cn1nc(-c2ccc(Cl)cc2)c2ccccc2c1=O)NN1CCOCC1,x,-1%,x
COc1ccc(CC(=O)O/N=C(\N)Cc2cccc3ccccc23)cc1OC,-8%,-2%,23
O=C(c1ccc(CNc2c(NC3CCCCC3)c(=O)c2=O)cc1)N1CCc2ccccc21,-18%,3%,1
O=C(CN1C(=O)C2CC=CCC2C1=O)OCCN1C(=O)c2ccccc2C1=O (stereo unspecified),-4%,-7%,1
CCCS(=O)(=O)N1CCC(C(=O)NC2CCCCC2C)CC1 (stereo unspecified),x,10µM*,15
COc1ccc(OCC(O)CN2CCN(c3ccccc3)CC2)cc1 (stereo unspecified),x,-6%,x
NC(=O)c1ccc(N2CCC(C(N)=O)CC2)c([N+](=O)[O-])c1,x,11%,x
COc1ccccc1OCCCOc1c(C)cc(C)cc1Br,-27%,13%,49
CCc1ccc(NC(=O)c2c(C(=O)Nc3ccccc3)sc3nc(C)cc(=O)n23)cc1,x,0.89µM*,x
c1cncc(CNc2ncncc2-c2cccnc2)c1,x,23%,x
Cc1ccc(/C=N/n2c(C3CCCCC3)n[nH]c2=S)s1,11µM*,-3%,7
COc1ccc(C(=O)/C=C/c2ccc(OC(=O)c3cc(OC)c(OC)c(OC)c3)cc2)cc1,-7%,5%,17
CC(=O)Nc1ccc(/C(C)=N\NC(=O)c2ccc(-c3ccccc3)cc2)cc1,x,22µM*,x
N#CC1=C(N)C(C#N)(C#N)[C@H](c2ccncc2)[C@H]2CN(C(=O)OCc3ccccc3)CC=C12,-25%,-4%,-100*
O=C(NCCc1ccccc1)c1cc2sccc2n1Cc1ccccc1,16µM*,u,-4
CCn1c(=S)[nH]c2scc(-c3cccs3)c2c1=O,x,14µM*,x
Cc1ccc(NCc2ccccc2O)cc1,-23%,11%,u
COc1cc(/C=C2\S/C(=N/S(=O)(=O)c3ccc(C)cc3)NC2=O)c([N+](=O)[O-])cc1OC,7.1µM*,u,u
CCCC(C(=O)NCc1ccco1)N(C(=O)CNS(=O)(=O)c1ccccc1)c1ccccc1OC (stereo unspecified),-16%,-8%,2
COc1ccc2[nH]cc(CCn3ccc(=O)c(C)c3C)c2c1,x,7%,x
Cc1ccc(-n2nc(C)c3onc(C)c3c2=O)cc1,x,-1%,x
O=C(NCc1cccs1)C1CC(c2ccc(Cl)cc2)=NO1 (stereo unspecified),x,15%,x
SMILES,HPGD inh,ALDH1A1 block,PNC assembly inh
CC(=O)NC(=O)COC(=O)/C=C/c1c(C)nn(Cc2c(Cl)cccc2Cl)c1Cl,-27%,-3%,17
COc1ccccc1CNc1ncncc1-c1ccccc1C,-13%,u,x
CCOC(=O)C1(CC2CC2)CCN(C(=O)c2cccnc2C)CC1,x,-1%,x
Nc1nc(CSc2n[nH]c(-c3ccccc3)n2)nc(Nc2ccccc2)n1,13µM*,u,-5
C=Cc1ccc(C=C)cc1,-4%,14µM*,x
COc1ccc(NC(=O)CSc2nnc(NC(=O)c3ccccc3C(=O)O)s2)cc1,x,0%,x
CO[C@]1(NC(=O)CSCC#N)C(=O)N2C(C(=O)O)=C(CSc3nnnn3C)CS[C@H]21,-10%,-12%[20.9 µM],x
Cc1ccccc1C(=N)c1ccccc1Cc1cccc2ccccc12,-7%,-2%[13.5 µM],x
Cc1ccc2c(c1)C(c1ccccc1)N(C(=O)C(C)C)CC(=O)N2 (stereo unspecified),1%,8%,7
CNc1ccccc1,-10%,-20%,x
COc1ccc(CNC(=O)COC(=O)CCC2CCCCC2)cc1,x,5.6µM*,36
COc1cccc(/C=N/Nc2ccc(C(=O)O)cc2)c1O,x,11%,x
CC(=O)OC(Cn1ccnc1)c1ccccc1 (stereo unspecified),-10%,6%,-20
Cc1cnc(CNc2nc(-c3ccc(C(=O)N(C)C)cc3)nc3ccccc23)cn1,14µM*,5%,x
Nc1nc(Cl)cc(Sc2ccc3ccccc3c2)n1,-12%,10%,42
Cc1cc2c(ncn2C)c(NS(=O)(=O)c2ccccc2Cl)c1C,-2%,-2%,-83*
CCN(CC)c1ccc(/C=N/NC(=O)c2cccc(S(=O)(=O)Nc3ccccc3OC)c2)c(O)c1,-17%,2%,38
Cc1ccc(/C(N)=N/OC(=O)COc2ccccc2Cl)cc1,-9%,7%,-1
COc1ccc(CN(C)C2c3ccccc3-c3ccccc32)cc1,x,-21%,-91*
O=C(CCC(=O)c1ccccc1)NCc1ccccc1,x,17%,x
CCN(Cc1ccncc1)C(=O)c1cc(Br)cc(Br)c1O,x,10%,x
O=C1NC(=NCc2ccccc2)S/C1=C/c1ccc(O)cc1,2.8µM*,-8%,2
COc1ccc(CCNC(=O)c2csc3c2CCCC3)cc1OC,x,-7%,x
CC(C)Cc1cc(C(=O)Nc2sc3c(c2C#N)CCC3)no1,u,22µM*,11
Cc1ccc2cc3cc(C(=O)N4CC(C)CC(C)C4)oc3nc2c1 (stereo unspecified),16µM*,25µM*,u
SMILES,HPGD inh,ALDH1A1 block,PNC assembly inh
CC(=O)c1cccc(NC(=S)NCCCCc2ccccc2)c1,x,u,64
CN(NS(=O)(=O)c1ccc(Cl)cc1)c1nc(C(F)(F)F)nc2ccccc12,x,20%,x
COc1ccccc1CNc1nc(-c2ccccc2OC)nc2ccccc12,x,8%,x
O=C(CCNc1ccccc1)c1cccc([N+](=O)[O-])c1,x,u,-21
CC1CCCCC1NC(=O)/C(C#N)=C/c1ccccc1F (stereo unspecified),-8%,-7%,-13
CC(C)CNC(=O)CCCc1c[nH]c2ccccc12,14µM*,-2%,-3
Cc1ccc(-n2nc(C)c(Sc3ccccc3[N+](=O)[O-])c2N)cc1,u,10µM*,-15
CC(=O)c1ccc(OCCn2cnc3ccccc32)cc1,-21%,1%,18
O=c1[nH]c(C2CCCN(S(=O)(=O)c3ccc(F)cc3)C2)nc2c1nnn2Cc1ccccc1 (stereo unspecified),13µM*,14µM*,-18
NC(=S)N/N=C/c1ccc(-c2cccc([N+](=O)[O-])c2)o1,16µM*,u,11
COc1ccc(OC)c(NC(=O)CC(NCCC2=CCCCC2)C(=O)O)c1 (stereo unspecified),-13%,-2%,5
Cc1ccc(S(=O)(=O)Nc2ccc3c(c2)CCC3)cc1C,-6%,-6%,8
